From PubChem BioAssay (Tox21)
Values joined by “and” are separate entries in the source; they are usually repeats but may differ in a detail not shown here. Equal entries are not always repeated. Inconclusive results are not listed. Active and inactive are the calls of the source. Calls follow the shape of the dose curve; as a rule, active = well fitted cell-killing curve with a large enough effect in the repeat runs; inconclusive = weak or mixed curves, or effect the other way; inactive = flat fitted curve, though single readings scatter.
% is scaled to controls: 0 for no effect and ±100 for the full control effect; potency is read from the fitted curve at half-maximal effect.

Assay: qHTS RealTime-Glo MT Cell Viability Assay in HEK293 cells - 40 hour (AID 1224874); also: nearly all actives have a fitted effect of over 50% in size
Conditions: RealTime-Glo luminescence; max response: hits give low values
From the text: U.S. Tox21 Program National Center for Advancing Translational Sciences [NCATS] NIH Chemical Genomics Center [NCGC] U.S. Environmental Protection Agency [EPA] National Institutes of Environmental Health Sciences [NIEHS] National Toxicology Program [NTP] U.S. Food and Drug Administration [FDA] Tox21 Assay Overview: Measure of cell viability is critical in the cell-base assay. Analysis of cell viability is necessary for the characterization of cell responses to cytotoxic drugs and environmental stress. A RealTime-Glo MT Cell Viability Assay to monitor cell viability in real time of continues cell culture during 40 hours of compound treatment was used to screen Tox21 10K library compounds in Hek293 cells. The RealTime-Glo MT Cell Viability Assay is a nonlytic, homogeneous, bioluminescent method to measure cell viability in real time using a simple, plate-based method. The assay involves adding NanoLuc luciferase and a cell-permeant prosubstrate to cells in culture. Viable cells reduce the proprietary prosubstrate to generate a substrate for NanoLuc luciferase. This substrate diffuses from cells into the surrounding culture medium, where it is rapidly used by the NanoLuc Enzyme to produce a luminescent signal. The signal correlates with the number of viable cells, making the assay well suited for cytotoxicity studies.
Tox21 Assay Protocol Summary: The mixture of Hek293 cell suspension and reagents were dispensed at 600cells/6 ul/well in 1536-well tissue culture treated black solid bottom plates using a Multidrop dispenser. After the assay plates were incubated at a 37 C/5% CO2 incubator for 5 hours, 23 nL of compounds dissolved in DMSO, positive and negative controls was transferred to the assay plate by a pintool work station. The plates were incubated at 37 C for 40 hours. The luminescence intensity were measured at 0h, 8h, 16h, 24h, 32h and 40h time points using ViewLux plate reader during compound treatment.
In the case of `O=C1CCc2ccc(OCCCCN3CCN(c4cccc(Cl)c4Cl)CC3)cc2N1`, the Potency is reported as 9.52 µM (active).
With `CC(C)(c1cc(Br)c(OCC(Br)CBr)c(Br)c1)c1cc(Br)c(OCC(Br)CBr)c(Br)c1` (stereo not given) the max response was -0.358% (inactive).
For `NC(=O)c1cccc([N+](=O)[O-])c1`, the max response was -0.169% (inactive).
For `CCOC(=O)NNc1ccc(N(CC)CC(C)O)nn1` (stereo not given), the max response was 7.18% (inactive).
With `CCOC(=O)Cn1cccc1-c1nc(-c2ccc(OC)cc2)c(-c2ccc(OC)cc2)s1` the max response was -5.42% (inactive).
In the case of `Cc1ccc(C(=O)O)cc1`, the max response is reported as 10% (inactive).
With `Clc1sc(Cl)c(Cl)c1Cl` the max response was 7.4% (inactive).
In the case of `O=C(O)CCN(C1(C(=O)NO)CCCC1)S(=O)(=O)c1ccc(Oc2ccc(F)cc2)cc1`, the max response is reported as 9.57% (inactive).
With `CCOc1ccc2ccccc2c1C(=O)N[C@@H]1C(=O)N2[C@@H]1SC(C)(C)[C@@H]2C(=O)O` the max response was 1.12% (inactive).
With `Cc1c(C)c2c(c(C)c1O)CC[C@@](C)(CCC[C@H](C)CCC[C@H](C)CCCC(C)C)O2` the max response was -14.1% (inactive).
For `Cc1c2ccccc2c(C)c2c1ccc1ccccc12`, the Potency was 43.2 µM (active) and 34.7 µM (active).
For `OC[C@H]1O[C@H](O[C@H]2O[C@H](CO)[C@@H](O)[C@H](O)[C@H]2O)[C@H](O)[C@@H](O)[C@@H]1O`, the max response was 25.1% (inactive).
With `Cc1ccc(C)cc1` the max response was 12.3% (inactive).
In the case of `CC(C)(C)c1csc(-c2cc3cc(OCc4ccccc4CC(=O)O)ccc3o2)n1`, the Potency is reported as 38.9 µM (active).
For `CC(C)(C)CC(C)(C)c1ccc(Nc2ccc(C(C)(C)CC(C)(C)C)cc2)cc1`, the max response was 9% (inactive).
With `C=CCn1c(=O)n(CC=C)c(=O)n(CC=C)c1=O` the max response was -5.88% (inactive).
In the case of `Cc1nc2n(c(=O)c1CCN1CCC(c3noc4cc(F)ccc34)CC1)CCCC2`, the Potency is reported as 3.01 µM (active).
With `CCCC(=O)OCOC(=O)C1=C(C)NC(C)=C(C(=O)OC)C1c1cccc(Cl)c1Cl` (stereo not given) the max response was 2.11% (inactive).
With `Cc1c(N)cccc1C(F)(F)F` the max response was -0.691% (inactive).
In the case of `CC(C)=CCC1=C(O)c2ccccc2C(=O)C1=O`, the Potency is reported as 24.4 µM (active).
For `C1CCC(SSC2CCCCC2)CC1`, the max response was -7.62% (inactive).
In the case of `O=S(=O)(O)c1ccc(Nc2nc(Nc3ccc(/C=C/c4ccc(Nc5nc(Nc6ccc(S(=O)(=O)O)cc6)nc(N(CCO)CCO)n5)cc4S(=O)(=O)O)c(S(=O)(=O)O)c3)nc(N(CCO)CCO)n2)cc1`, the max response is reported as -1.51% (inactive).
With `NC[C@H]1O[C@H](O[C@H]2[C@H](O[C@@H]3O[C@H](CO)[C@@H](O)[C@H]3O)C(O)[C@H](N)C[C@@H]2N)[C@H](N)[C@@H](O)[C@@H]1O` (stereo not given in full) the max response was 4.82% (inactive).
In the case of `CCCCCC/C=C\CCCCCCCC(=O)O`, the max response is reported as -4.29% (inactive).
With `COc1ccc2cc1Oc1ccc(cc1)C[C@H]1c3c(cc4c(c3Oc3cc5c(cc3OC)CCN(C)[C@@H]5C2)OCO4)CCN1C` the Potency was 6.74 µM (active).
In the case of `CC/C=C\CCCCCO`, the max response is reported as 9.87% (inactive).
In the case of `CCCCCCCCCCCC(=O)OCC(C)OC(=O)CCCCC(=O)O` (stereo not given), the max response is reported as 14.1% (inactive).
In the case of `OCCN1CCN(CCCN2c3ccccc3Sc3ccc(C(F)(F)F)cc32)CC1`, the Potency is reported as 23.9 µM (active).
For `CCCC(=O)OCCc1ccccc1`, the max response was 5.68% (inactive).
In the case of `O=C(/C=C/c1ccccc1)OC/C=C/c1ccccc1`, the max response is reported as -1.97% (inactive).
For `C[C@@H](O)[C@H](N)C(=O)O`, the max response was -1.76% (inactive).
For `Cc1cccc(C)c1NC(=O)c1ccc(N)cc1`, the max response was -2.12% (inactive).
In the case of `COc1cc(C)ccc1O`, the max response is reported as 3.04% (inactive).
With `CNc1ccc([N+](=O)[O-])cc1` the max response was -13.4% (inactive).
For `Cc1cc(C(C)(C)C)cc(C)c1CC1=NCCN1`, the max response was -8.22% (inactive).
For `C=Cc1cccc(C)c1`, the max response was -2.09% (inactive) and 3.82% (inactive).
For `CCCCCCCC`, the max response was -2.45% (inactive).
With `O=C1c2ccccc2C(=O)N1SC1CCCCC1` the Potency was 21.9 µM (active) and 38.9 µM (active).
With `Oc1c(I)cc(Cl)c2cccnc12` the Potency was 24.5 µM (active).
In the case of `O=C(O)c1cc(O)c2ccccc2c1O`, the Potency is reported as 38.9 µM (active).
